Assay [1] is described as follows: qHTS RealTime-Glo MT Cell Viability Assay in HepG2 cells - 40 hour (AID 1224870). Further: nearly all actives have a fitted effect of over 50% in size. Put shortly:
(§1)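 HepG2 cells (600/well) mixed with RealTime-Glo MT reagent, settled 5 h at 37 C/5% CO2 before compound addition. Nonlytic NanoLuc luminescence from viable-cell prosubstrate reduction read repeatedly during 40 h treatment at 37 C.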

Assay [2] can be described thus: A CellTox Green Cytotoxicity Assay to monitor cytotoxicity in HEK293 cells - 40 hour (AID 1224871). Further: nearly all actives have a fitted effect of over 45% in size. Further: potency means the concentration at half of the fitted maximal effect. Put shortly:
(§2)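 Fluorescence intensity, read at 0, 8, 16, 24, 32 and 40 h of compound treatment, reflected dye binding to DNA of dead HEK293 cells; compounds (23 nL, DMSO) were added 5 h after plating cells with reagent.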

Assay [3] is described as follows: qHTS RealTime-Glo MT Cell Viability Assay in HEK293 cells - 16 hour (AID 1224872). Further: nearly all actives have a fitted effect of over 50% in size. Further: potency means the concentration at half of the fitted maximal effect. Put shortly: (§3)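 HEK293 cells were seeded at 600 cells/well together with NanoLuc luciferase and cell-permeant prosubstrate, preincubated 5 h at 37 C/5% CO2, then given compound in DMSO by pintool. Luminescence from viable-cell prosubstrate reduction was read repeatedly over 40 h.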

Assay [4] in a line: qHTS RealTime-Glo MT Cell Viability Assay in HepG2 cells - 8 hour (AID 1224873). Further: nearly all actives have a fitted effect of over 55% in size. Summed up:
as §1

Assay [5] can be described thus: qHTS RealTime-Glo MT Cell Viability Assay in HEK293 cells - 40 hour (AID 1224874). Further: nearly all actives have a fitted effect of over 50% in size. Further: potency means the concentration at half of the fitted maximal effect. Particulars: RealTime-Glo luminescence; max response: stronger effect = lower value. Put shortly: (§4)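 Viable HEK293 cells reduce a cell-permeant prosubstrate; the product diffuses out and is consumed by NanoLuc in the medium to give light. Compounds went in after a 5 h incubation and plates were read over the treatment course.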

Assay [6] is described as follows: A CellTox Green Cytotoxicity Assay to monitor cytotoxicity in HEK293 cells - 24 hour (AID 1224875). Further: series mostly up to about 77 µM; nearly all actives have a fitted effect of over 45% in size. Summed up: as §2
The nature of assay [7]: A CellTox Green Cytotoxicity Assay to monitor cytotoxicity in HepG2 cells - 16 hour (AID 1224876). Further: nearly all actives have a fitted effect of over 45% in size. Summed up: (§5)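 Using 1536-well format, dye-containing HepG2 suspension was seeded, allowed 5 h at 37 C/5% CO2, dosed by pintool with compounds, positive and negative controls, and imaged for fluorescence across 40 h.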
Assay [8] is described as follows: qHTS RealTime-Glo MT Cell Viability Assay in HepG2 cells - 32 hour (AID 1224877). Further: nearly all actives have a fitted effect of over 55% in size. Put shortly:
(§6)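 HepG2 cells were seeded at 600 cells/well together with NanoLuc luciferase and a cell-permeant prosubstrate, preincubated 5 h at 37 C/5% CO2, then pin-dosed with compounds in DMSO. Nonlytic luminescence from viable cells was read at each time point.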

Assay [9] in a line: A CellTox Green Cytotoxicity Assay to monitor cytotoxicity in HepG2 cells - 24 hour (AID 1224878). Further: nearly all actives have a fitted effect of over 45% in size. Further: potency means the concentration at half of the fitted maximal effect. Put shortly:
as §5

A short description of assay [10]: A CellTox Green Cytotoxicity Assay to monitor cytotoxicity in HepG2 cells - 40 hour (AID 1224879). Further: nearly all actives have a fitted effect of over 40% in size. Further: potency means the concentration at half of the fitted maximal effect. Summed up: as §5
Assay [11] is described as follows: qHTS RealTime-Glo MT Cell Viability Assay in HEK293 cells - 0 hour (AID 1224880). Put shortly: as §4
A short description of assay [12]: A CellTox Green Cytotoxicity Assay to monitor cytotoxicity in HEK293 cells - 32 hour (AID 1224881). Further: nearly all actives have a fitted effect of over 40% in size. Put shortly: as §2
Assay [13] in a line: A CellTox Green Cytotoxicity Assay to monitor cytotoxicity in HepG2 cells - 0 hour (AID 1224882). Further: nearly all actives have a fitted effect of over 35% in size. Put shortly: as §5
A short description of assay [14]: A CellTox Green Cytotoxicity Assay to monitor cytotoxicity in HepG2 cells - 32 hour (AID 1224883). Further: nearly all actives have a fitted effect of over 50% in size. Further: potency means the concentration at half of the fitted maximal effect. Summed up: as §5
Assay [15] in a line: A CellTox Green Cytotoxicity Assay to monitor cytotoxicity in HEK293 cells - 8 hour (AID 1224884). Further: nearly all actives have a fitted effect of over 35% in size. Further: potency means the concentration at half of the fitted maximal effect. Summed up:
as §2

The nature of assay [16]: qHTS RealTime-Glo MT Cell Viability Assay in HepG2 cells - 16 hour (AID 1224885). Further: nearly all actives have a fitted effect of over 50% in size. Put shortly:
as §6

Assay [17] is described as follows: qHTS RealTime-Glo MT Cell Viability Assay in HEK293 cells - 24 hour (AID 1224886). Summed up: as §3
Assay [18] can be described thus: qHTS RealTime-Glo MT Cell Viability Assay in HEK293 cells - 8 hour (AID 1224887). Summed up: as §4
Assay [19] in a line: A CellTox Green Cytotoxicity Assay to monitor cytotoxicity in HEK293 cells - 16 hour (AID 1224888). Further: nearly all actives have a fitted effect of over 35% in size. Summed up:
as §2

A short description of assay [20]: qHTS RealTime-Glo MT Cell Viability Assay in HepG2 cells - 0 hour (AID 1224889). Further: nearly all actives have a fitted effect of over 50% in size. Summed up:
as §6

Values joined by “and” are separate entries in the source; they are usually repeats but may differ in a detail not shown here. Equal values may be shown once. Inconclusive results are not listed. Where a structure was tested more than once in an assay, its records may differ in their call. Active and inactive are the calls of the source. The call rests on the fitted dose curve; in most records, active means well fitted curve in the direction sought with a large enough effect in the repeat runs; inconclusive means weak or mixed curves; inactive means no such curve, though single readings can be large; an effect the other way counts as inactive or inconclusive.
On the % scale 0 is the no-effect control and ±100 the full control effect.

Take `O=C(O)CN(CC(=O)O)CC(=O)O`: the result in assay [1], in assay [4] and in assay [8] was inactive. Moreover, the Potency entry in [2], in assay [3], in [6], in assay [7], in assay [9] and in assay [10] was “inactive” each time. The Potency result in assay [11], in [12], in [13], in [14], in [15] and in [16] was “inactive” in each case. In addition, the Potency result in [17], in assay [18], in assay [19] and in assay [20] was “inactive” each time. In [5], the max response was 3.36% (inactive) and 17.8% (inactive).
As to `COC1=CC(=O)C[C@@H](C)[C@]12Oc1c(Cl)c(OC)cc(OC)c1C2=O`, the compound was classed as inactive in [1], in assay [4] and in assay [8]. Moreover, the Potency entry in assay [2], in [3], in [6], in assay [7], in assay [11] and in assay [13] was “inactive” throughout. Also, the Potency entry in assay [16], in assay [18], in [19] and in assay [20] was “inactive” each time. Moreover, the max response in assay [5] is -25.7% (inactive). Further, the Potency in [9] is 38.6 µM (active) and inactive; in assay [10], 24.3 µM (active) and 21.9 µM (active) and 26.8 µM (active); in [14], 34.4 µM (active); in assay [15], 24.3 µM (active) and inactive.
Take `C=CCOC(=O)CC(C)C`: the compound was called inactive in assay [1], in assay [4] and in assay [8]. In addition, the Potency result in assay [2], in assay [3], in [6], in [7], in assay [9] and in [10] was “inactive” throughout. For the same compound, the Potency result in assay [12], in assay [13], in assay [14], in [15], in assay [16] and in assay [17] was “inactive” throughout. The Potency result in assay [18], in [19] and in assay [20] was “inactive” throughout. The max response in [5] is 4.01% (inactive) and 4.38% (inactive).
Regarding `COC(=O)C1CCC(C(=O)OC)CC1` (centres undefined), the compound was called inactive in assay [1], in assay [4] and in assay [8]. The Potency result in assay [2], in assay [3], in [6], in assay [7], in [9] and in [10] was “inactive” each time. Further, the Potency entry in assay [11], in assay [12], in assay [13], in [14], in [15] and in assay [16] was “inactive” throughout. The Potency result in [18], in assay [19] and in [20] was “inactive” in each case. In assay [5], the max response was 7.05% (inactive) and -2.3% (inactive) and 3.36% (inactive).
For `Cc1cccc(Nc2cc(Cl)nc(SCC(=O)O)n2)c1C`, the outcome in assay [1], in assay [4] and in assay [8] was inactive. Further, the Potency result in assay [2], in assay [3], in assay [6], in assay [7], in [9] and in [10] was “inactive” each time. Also, the Potency result in [13], in [14], in assay [15], in [16], in assay [18] and in assay [19] was “inactive” each time. Besides, the Potency result in assay [20] is “inactive”. In addition, in assay [5], the max response is -8.11% (inactive) and -6.81% (inactive) and -0.208% (inactive).
Turning to `C#C[C@]1(O)CC[C@H]2[C@@H]3CCc4cc(O)ccc4[C@H]3CC[C@@]21C`, the compound was called inactive in assay [1], in assay [4] and in assay [8]. Besides, the Potency is 12.2 µM (active) and inactive in assay [2]; 6.87 µM (active) and 21.9 µM (active) in assay [5]; 43.3 µM (active) and 6.7 nM (active) in assay [9]; 17.3 µM (active) and 19.5 µM (active) in [10]; 21.7 µM (active) and 43.6 µM (active) in [14]. Further, the Potency entry in assay [3], in assay [6], in assay [7], in assay [12], in [13] and in assay [15] was “inactive” each time. The Potency result in [16], in assay [18], in [19] and in assay [20] was “inactive” in each case.
Regarding `CCN1CCCC1=O`, the call in [1], in [4] and in assay [8] was inactive. Moreover, the Potency result in assay [2], in assay [3], in assay [7], in assay [9], in [10] and in assay [11] was “inactive” in each case. The Potency result in assay [12], in assay [13], in assay [14], in assay [15], in assay [16] and in assay [17] was “inactive” throughout. Further, the Potency result in assay [18], in assay [19] and in [20] was “inactive” throughout. The max response in assay [5] was 0.414% (inactive) and 1.37% (inactive).
Consider `O=c1c(-c2ccc(O)cc2)coc2cc(O)cc(O)c12`, for which the compound was classed as inactive in assay [1], in [4] and in [8]. Also, the Potency result in assay [2], in assay [6], in [7], in [9], in assay [10] and in [11] was “inactive” each time. Also, the Potency result in [12], in assay [13], in assay [14], in [15], in assay [16] and in assay [19] was “inactive” throughout. In addition, the Potency entry in assay [20] is “inactive”. Moreover, the Potency in [3] was 21.9 µM (active); in assay [5] it was 19.2 µM (active) and 19.5 µM (active).
`C=C(C)OC(C)=O`: the call in [1], in assay [4] and in [8] was inactive. Also, the Potency entry in assay [2], in assay [3], in assay [6], in assay [7], in assay [9] and in assay [10] was “inactive” each time. For the same compound, the Potency result in assay [11], in [13], in assay [14], in assay [15], in [16] and in [18] was “inactive” each time. Moreover, the Potency entry in assay [19] and in assay [20] was “inactive” in each case. Further, in assay [5], the max response is 5.33% (inactive) and 0.384% (inactive).
For `O=[N+]([O-])c1ccc(O)cc1`, the result in [1], in assay [4] and in assay [8] was inactive. Moreover, the Potency entry in [2], in assay [3], in assay [6], in assay [7], in [9] and in assay [10] was “inactive” throughout. Besides, the Potency entry in assay [13], in assay [14], in assay [15], in assay [16], in assay [18] and in assay [19] was “inactive” each time. Moreover, the Potency entry in assay [20] is “inactive”. Besides, in [5], the max response is -24.7% (inactive) and -8.36% (inactive) and 4.76% (inactive).
In the case of `CN(C)Cc1cc(CN(C)C)c(O)c(CN(C)C)c1`, the outcome in assay [1], in assay [4] and in assay [8] was inactive. Further, the Potency entry in [2], in assay [3], in [6], in assay [7], in [9] and in assay [10] was “inactive” throughout. Also, the Potency result in assay [12], in [13], in assay [14], in [15], in assay [16] and in assay [18] was “inactive” each time. Also, the Potency result in [19] and in [20] was “inactive” in each case. Also, the max response in [5] is -0.259% (inactive) and 3.23% (inactive).
Regarding `CC(O)COc1ccccc1` (centres undefined), the result in assay [1], in assay [4] and in assay [8] was inactive. Besides, the Potency entry in [2], in [3], in assay [7], in [9], in assay [10] and in assay [11] was “inactive” throughout. Moreover, the Potency result in [12], in assay [13], in [14], in assay [15], in assay [16] and in assay [18] was “inactive” each time. In addition, the Potency result in [19] and in assay [20] was “inactive” in each case. Besides, in [5], the max response was 1.14% (inactive) and -0.457% (inactive) and -1.74% (inactive).

The values above are taken from PubChem BioAssay (Tox21).
